Measured values published in PubChem BioAssay AID1159580 (chemical genetic matrix, 2015).
“And” between values parts separate entries of the source, which are not always exact repeats. Equal entries are not always repeated. Among all 5,500 compounds or so, about 2,000 (36%) were called active. Roughly 18% stayed inconclusive and do not appear here. No stated cut-off is given here; in the data, active means normalized growth mostly below about 0.91 (no sharp cut-off); inconclusive means no clear call, values can overlap the other calls; inactive means mostly above about 0.92. Some of the results follow.

Assay: chemical genetic growth profiling, strain panel (AID 1159580);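 further: tested at 20 µM; growth read once vehicle control cultures reached saturation at 30 °C; 1 = growth at the plate median or of vehicle wells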
Conditions: S. cerevisiae deletion strains, growth OD

Measured: normalized growth

CC[C@@]1(O)C(=O)OCc2c1cc1n(c2=O)Cc2cc3cc(O)ccc3nc2-1
inactive: locus YAL021C, strain ccr4, stronger effect = lower value 1.05 | locus YAL026C, strain drs2, stronger effect = lower value 1.01 | locus YAL030W, strain snc1, stronger effect = lower value 1.02 | locus YBL061C, strain skt5, stronger effect = lower value 1.01 | locus YBR009C, strain hhf1, stronger effect = lower value 0.972 | locus YBR021W, strain FUR4, stronger effect = lower value 1.01 | locus YBR023C, strain chs3, stronger effect = lower value 1.02 | locus YBR171W, strain sec66, stronger effect = lower value 1.02 | locus YBR229C, strain ROT2, stronger effect = lower value 1.01 | locus YBR231C, strain swc5, stronger effect = lower value 0.98 | locus YBR279W, strain paf1, stronger effect = lower value 1.03 | locus YCL011C, strain gbp2, stronger effect = lower value 1.02 | locus YCL016C, strain dcc1, stronger effect = lower value 1.01 | locus YCL029C, strain bik1, stronger effect = lower value 0.992 | locus YCL069W, strain vba3, stronger effect = lower value 1.01 | locus YCR088W, strain abp1, stronger effect = lower value 1.01 | locus YDL005C, strain med2, stronger effect = lower value 1.02 | locus YDL035C, strain GPR1, stronger effect = lower value 1.01 | locus YDL040C, strain nat1, stronger effect = lower value 1.02 | locus YDL074C, strain BRE1, stronger effect = lower value 1 | locus YDL101C, strain DUN1, stronger effect = lower value 1.03 | locus YDL185W, strain tfp1, stronger effect = lower value 0.996 | locus YDL192W, strain arf1, stronger effect = lower value 0.983 | locus YDR001C, strain nth1, stronger effect = lower value 0.992 | locus YDR069C, strain doa4, stronger effect = lower value 1.01 | locus YDR101C, strain arx1, stronger effect = lower value 0.986 | locus YDR137W, strain rgp1, stronger effect = lower value 0.997 | locus YDR159W, strain sac3, stronger effect = lower value 0.946 | locus YDR162C, strain NBP2, stronger effect = lower value 1.02 | locus YDR195W, strain ref2 1.01 | locus YDR297W, strain sur2, stronger effect = lower value 0.987 | locus YDR318W, strain mcm21, stronger effect = lower value 0.992 | locus YDR334W, strain swr1, stronger effect = lower value 1.04 | locus YDR335W, strain msn5, stronger effect = lower value 0.997 | locus YDR388W, stronger effect = lower value 0.989 | locus YDR392W, strain spt3, stronger effect = lower value 0.976 | locus YDR502C, strain sam2, stronger effect = lower value 0.973 | locus YEL003W, strain gim4, stronger effect = lower value 0.995 | locus YEL037C, strain rad23, stronger effect = lower value 1.01 | locus YEL061C, strain CIN8 (second series), stronger effect = lower value 1.01 | locus YEL061C, strain CIN8, stronger effect = lower value 1.01 | locus YER015W, strain faa2, stronger effect = lower value 0.993 | locus YER016W, strain bim1, stronger effect = lower value 1.02 | locus YER110C, stronger effect = lower value 0.991 | locus YER111C, strain swi4, stronger effect = lower value 1.01 | locus YER155C, strain BEM2 (second series), stronger effect = lower value 0.972 | locus YER155C, strain BEM2, stronger effect = lower value 1.01 | locus YER167W, strain BCK2, stronger effect = lower value 1.01 | locus YFR010W, strain ubp6, stronger effect = lower value 0.972 | locus YGL078C, strain dbp3, stronger effect = lower value 0.99 | locus YGL086W, strain mad1, stronger effect = lower value 0.988 | locus YGL167C, strain pmr1, stronger effect = lower value 1.01 | locus YGL173C, strain kem1, stronger effect = lower value 0.97 | locus YGL227W, strain vid30, stronger effect = lower value 1.01 | locus YGL240W, strain doc1, stronger effect = lower value 0.947 | locus YGL248W, strain PDE1, stronger effect = lower value 1.03 | locus YGL253W, strain hxk2, stronger effect = lower value 1 | locus YGR078C, strain PAC10, stronger effect = lower value 1.02 | locus YGR135W, strain pre9, stronger effect = lower value 0.991 | locus YGR252W, strain gcn5, stronger effect = lower value 0.972 | locus YHR013C, strain ard1, stronger effect = lower value 1.03 | locus YHR027C, strain rpn1, stronger effect = lower value 1 | locus YHR030C, strain SLT2, stronger effect = lower value 1.02 and 0.974 | locus YHR079C, strain IRE1 (second series), stronger effect = lower value 0.981 | locus YHR079C, strain IRE1, stronger effect = lower value 0.952 | locus YHR094C, strain hxt1, stronger effect = lower value 0.98 | locus YHR129C, strain ARP1, stronger effect = lower value 1.01 | locus YHR142W, strain chs7, stronger effect = lower value 1.02 | locus YHR200W, strain rpn10, stronger effect = lower value 1.01 | locus YIL066C, strain RNR3, stronger effect = lower value 1.01 | locus YIL073C, strain SPO22, stronger effect = lower value 0.985 | locus YIL125W, strain kgd1, stronger effect = lower value 0.992 | locus YIR030C, strain dcg1, stronger effect = lower value 0.981 | locus YJL092W, strain hpr5, stronger effect = lower value 0.992 | locus YJL095W, strain BCK1 (second series), stronger effect = lower value 1.02 | locus YJL095W, strain BCK1, stronger effect = lower value 1.04 and 0.957 | locus YJL115W, strain asf1, stronger effect = lower value 0.984 | locus YJL129C, strain trk1, stronger effect = lower value 1 | locus YJL134W, strain LCB3, stronger effect = lower value 1.02 | locus YJL154C, strain vps35, stronger effect = lower value 1 | locus YJL164C, strain tpk1, stronger effect = lower value 1.01 | locus YJL166W, strain qcr8, stronger effect = lower value 0.99 | locus YJL168C, strain set2, stronger effect = lower value 0.989 | locus YJL187C, strain SWE1 (second series), stronger effect = lower value 1.02 | locus YJL187C, strain SWE1, stronger effect = lower value 1.02 | locus YJR043C, strain POL32, stronger effect = lower value 0.993 | locus YJR066W, strain TOR1, stronger effect = lower value 0.986 | locus YKL009W, strain mrt4, stronger effect = lower value 1.04
